Results published in PubChem BioAssay AID1508625 (Wald Lab, School of Medicine, Case Western Reserve …, 2021).

Test: enhancers of NK cell killing of ovarian tumor cells, primary screen, imaging, OVCAR3, primary NK cells, calcein-AM imaging (AID 1508625);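 note: compound given to NK cells 16 h before adding targets at 1.5 to 1 ratio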
Settings: OVCAR3 lysis by primary NK cells, at 5 µM; z-score: measured here: robust Z-score, single-point normalisation

| Structure (SMILES) | z-score | corrected activity, negative = more killing [%] |
| --- | --- | --- |
| COc1c(Cl)cccc1NC(=O)c1cccc2ccccc12 | -1.31 | -3.52 |
| Cc1n[nH]c(C)c1CCC(=O)NN=Cc1ccccc1O | -0.652 | -1.49 |
| C#CCOc1ccc2c(c1)c(C(C)=O)c(C)n2-c1ccc(OCC)cc1 | -0.66 | -1.52 |
| CC(=O)c1cccc(NC(=O)C2CCN(C(=O)c3ccc(F)cc3)CC2)c1 | -1.22 | -3.29 |
| O=C(Oc1ccc(C(=S)N2CCCCC2)cc1)c1ccccc1 | -0.857 | -2.77 |
| CCc1ccc(N2C(=O)CSC2c2ccc(Br)cc2)cc1 (stereo not drawn) | -1.62 | -3.8 |
| Cc1ccc(OCc2ccc([N+](=O)[O-])cc2)cc1C | -0.719 | -1.29 |
| OCCNCCCOc1ccccc1F | -0.566 | -1.78 |
| CC1=C(C(=O)Nc2cccc(Cl)c2)C(c2cccc(Cl)c2)NC(=O)N1 (stereo not drawn) | -0.84 | -1.94 |
| Cn1c(SCC(=O)c2ccccc2)nc2c([nH]c3ccccc32)c1=O | -1.41 | -5.65 |
| CCN(CC)c1cc(O)c2c(c1N)C(=O)c1ccccc1C2=O | -0.772 | -2.05 |
| C(=Cc1ccccc1)CN1CCN(C2c3ccccc3-c3ccccc32)CC1 | -0.0313 | -0.148 |
| CCOc1ccc(C2C(=C(O)c3ccccc3)C(=O)C(=O)N2CCO)cc1 (stereo not drawn) | -0.996 | -2.61 |
| FC(F)(F)c1cc(-c2cccs2)nc2nc(=S)[nH]n12 | -0.791 | -2.93 |
| CCOC(=O)c1ccc(NC(=O)C(=O)N2CCCC2)cc1 | -2.55 | -5.89 |
| Cc1ccccc1-c1n[nH]c(=S)o1 | -1.65 | -4.65 |
| COc1cccc(C(=O)N2CCN(CC3CC=CCC3)CC2)c1OC (stereo not drawn) | -1.46 | -3.28 |
| Cc1cc(Br)c(O)c(C=NCCNC(=O)c2nonc2N)c1 | 0.173 | 0.42 |
| COc1ccc(C=Nc2ccc(C(N)=O)cc2)cc1 | -0.885 | -2.24 |
| Cc1ccc(Cl)cc1N1C(=O)CN(Cc2cccs2)C1=S | -0.567 | -2.1 |

| Structure (SMILES) | z-score | corrected activity, negative = more killing [%] |
| --- | --- | --- |
| Cc1c(C(=O)NC(C)C)oc2ccc(S(=O)(=O)N3CCOCC3)cc12 | -0.849 | -3.41 |
| CCOC(=O)Cc1c(C)nc2cc(-c3ccc(C(C)(C)C)cc3)[nH]n2c1=O | -2.37 | -7.93 |
| CCOc1ccc2nc(NC(=O)CCC(=O)OCC(F)(F)F)sc2c1 | -1.41 | -3.74 |
| Brc1ccc(SCCc2nc3ccccc3o2)cc1 | -1.56 | -4.19 |
| COc1ccccc1CNC(=O)C1CCN(S(=O)(=O)c2cccc3nonc23)CC1 | -1.49 | -5.24 |
| CC(C)CCNC(=O)c1c[nH]c2ccc(S(=O)(=O)N3CC(C)CC(C)C3)cc2c1=O (stereo not drawn) | -1.21 | -3.33 |
| CN(C)c1ccc(C=C(C(=O)c2ccccc2)c2nc3ccccc3[nH]2)cc1 | -1.03 | -1.99 |
| CCOc1ccc(-c2cc(C(=O)NN=Cc3cccnc3)[nH]n2)cc1 | -2.15 | -4.91 |
| COc1ccc(CNC(=O)Cn2c(=S)[nH]c3ccccc3c2=O)cc1 | -1.22 | -4.59 |
| Cc1ccc2cccnc2c1[N+](=O)[O-] | -0.744 | -3.53 |
| COc1ccc(CN2C(=O)c3ccccc3C2C(=O)NCCCN2CC(C)CC(C)C2)cc1 (stereo not drawn) | -0.869 | -3.06 |
| O=c1c2cc(N3CCCCC3)ccc2[nH]c(=S)n1Cc1ccccc1 | -1.8 | -6.78 |
| CCOc1ccc(C2C(N3C(=O)c4ccc([N+](=O)[O-])cc4C3=O)C(=O)N2c2ccc(Cl)cc2)cc1 (stereo not drawn) | 0.278 | 0.896 |
| COc1cc2c(cc1NC(=O)Nc1cc3oc4ccccc4c3cc1OC)oc1ccccc12 | -1.85 | -6.21 |
| Cc1cccc(C)c1NC(=O)c1sc2[nH]c(=O)c(C(=O)O)cc2c1N | -0.931 | -3.74 |
| Cc1ccc(NCc2cccnc2)cc1 | -0.529 | -1.25 |
| O=C(CCCN1C(=O)c2cccc3cccc(c23)C1=O)NCCO | -0.651 | -1.75 |
| CCSc1ccc(NC(=O)CC2c3ccccc3Oc3ccccc32)cc1 | -2.39 | -7.71 |
| CC(C)c1ccc(OCC(=O)Nc2ccc3c(c2)OCCO3)cc1 | -0.869 | -2.45 |
